Assay [1] is described as follows: qHTS Assay for Identifying Gametocytocidal Compounds (AID 743244). Further: potency means the concentration at half of the fitted maximal effect.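 On max response: on the % scale 0 is the no-effect control and ±100 the full control effect; actives lower the fluorescent signal which means gametocytes are killed.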 The note with it: P. falciparum 3D7 stage III-V gametocytes, alamarBlue, 72 h; max response: stronger effect = lower value. The method in brief: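 Late gametocytes (III–V), P. falciparum 3D7; 72 h drug, then 24 h alamarBlue; resazurin reduction read by fluorescence.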
A short description of assay [2]: qHTS assay to identify small molecule inhibitors of chordoma cells - UCH-1 (AID 1259355). Further: on the % scale 0 is the no-effect control and ±100 the full control effect; nearly all actives have a fitted effect of over 55% in size. The method in brief: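 Screening used approved and investigational drugs in 15-point titration against 800 seeded cells per well. A fixed combination of auranofin with camptothecin, doxorubicin, rubitecan and topotecan followed compound addition, and growth was scored by CellTiter-Glo after 48hr.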
For orientation: Quantitative high-throughput screening tests each substance at several concentrations.

Assay [3] is described as follows: qHTS profiling of the MIPE4 collection as inhibitors of Plasmodium falciparum (3D7) proliferation (AID 743344; call rule not given here;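 further: scaled between DMSO vehicle wells and 0.29 µM artemisinin as full inhibition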). The following applies: P. falciparum 3D7 in erythrocytes, SYBR Green DNA fluorescence, 72 h; at 28.5 µM (top of the series). In short, it runs like this:
(§1)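 Parasite DNA was quantified by SYBR Green I fluorescence (ex 485, em 535 nm) after overnight lysis in saponin/Triton buffer at room temperature. Cultures at 0.3% parasitemia and 2.5% hematocrit were first exposed to compound for 72 h at 37 C; signals were normalised to artemisinin (0.29 uM) and vehicle wells.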

Assay [4] is described as follows: qHTS profiling of the MIPE4 collection as inhibitors of Plasmodium falciparum (DD2) proliferation (AID 743345; call rule not given here). The following applies: P. falciparum Dd2 in erythrocytes, SYBR Green DNA, 72 h; at 28.5 µM (top of the series). In short, it runs like this: as §1
A short description of assay [5]: qHTS profiling of the MIPE4 collection as inhibitors of Plasmodium falciparum (DD2) proliferation (Rep 2) (AID 743346; call rule not given here). The note with it: P. falciparum Dd2 in erythrocytes, SYBR Green DNA, 72 h; at 28.5 µM (top of the series). In short, it runs like this: as §1
The nature of assay [6]: qHTS profiling of the MIPE4 collection as inhibitors of Plasmodium falciparum (HB3) proliferation (AID 743347; call rule not given here;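 further: plate controls were DMSO vehicle wells for no effect and artemisinin wells for full effect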). The following applies: P. falciparum HB3 in erythrocytes, SYBR Green DNA, 72 h; at 28.5 µM (top of the series). The method in brief: as §1
The nature of assay [7]: qHTS assay to identify small molecule inhibitors of chordoma cells - UCH-2 (AID 1259356). Further: on the % scale 0 is the no-effect control and ±100 the full control effect.
Assay [8] is described as follows: qHTS assay for small molecule antagonists of the retinoid-related orphan receptor gamma (ROR-gamma) signaling pathway - cell viability counter screen (AID 720652; active means well fitted curve in the direction sought with a large enough effect in the repeat runs; an effect the other way counts as inactive or inconclusive;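 further: CHO reporter cells with doxycycline-induced ROR-gamma expression; compound exposure lasted 16 hr before ATP read; on the % scale 0 is the no-effect control and ±100 the full control effect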). In short, it runs like this: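 CHO RORE-LUC/TET-ROR line, 1,000 cells/well, 37 C 5% CO2 5 hr; cpd or DMSO + doxycycline induction, 16 hr. CellTiter-Glo, 30 min RT, luminescence = ATP content.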
Assay [9] can be described thus: qHTS assay for small molecule agonists of the antioxidant response element (ARE) signaling pathway measured by Nrf2-dependant transcriptional activity - cell viability counter screen (AID 720653; active means well fitted curve in the direction sought with a large enough effect in the repeat runs; an effect the other way counts as inactive or inconclusive; further: on the % scale 0 is the no-effect control and ±100 the full control effect). The following applies: ARE-bla HepG2 viability, CellTiter-Glo ATP luminescence, 16 h; stronger effect = lower value. The method in brief:
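ARE-bla HepG2 cells treated with compounds for 16 h at 37C; this counter screen measures viability as intracellular ATP by CellTiter-Glo luminescence after 30 min at room temperature.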

Assay [10] can be described thus: qHTS assay for cell viability of HEK293 cells (AID 743288). Further: on the % scale 0 is the no-effect control and ±100 the full control effect; nearly all actives have a fitted effect of over 50% in size. The following applies: ATP luminescence (CellTiter-Glo), 18 h; max response: stronger effect = lower value. In short, it runs like this:
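Readout is luciferase-coupled ATP content (CellTiter-Glo luminescence, 30 min room temperature) as a measure of metabolically competent cells. Parental HEK293 cells were plated 5 h or more before compound addition, then treated 18 h at 37 C.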

Assay [11] can be described thus: qHTS assay for cell viability of the p53RE-bla HCT-116 cell line (AID 743292). Further: on the % scale 0 is the no-effect control and ±100 the full control effect; nearly all actives have a fitted effect of over 55% in size. In short, it runs like this:
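ATP-based luminescent viability (CellTiter-Glo, 30 min RT) after 16 h compound treatment at 37 C of p53RE-bla HCT-116 cells, seeded at 4,000 cells/well and rested 5 h before dosing.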

Assay [12] in a line: qHTS profiling for inhibitors of Plasmodium falciparum (3D7) proliferation (AID 743322).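 Further: infected erythrocytes exposed to compound for 72 h before lysis; 100% = DMSO vehicle wells and 0% = 0.29 µM artemisinin.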 The following applies: P. falciparum 3D7 proliferation; at 28.7 µM (top of the series) unless noted. In short, it runs like this: as §1
The nature of assay [13]: qHTS profiling for inhibitors of Plasmodium falciparum (DD2) proliferation (AID 743323; call rule not given here). The following applies: lower = more inhibition; at 28.7 µM (top of the series) unless noted. The method in brief: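 Parasite DNA quantified by SYBR Green fluorescence (ex 485, em 535 nm) after saponin/Triton lysis and overnight dark incubation. Cultures: 0.3% parasitemia, 2.5% hematocrit, 72 h, 37 C; data scaled between DMSO and 0.29 uM artemisinin.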

The nature of assay [14]: qHTS profiling for inhibitors of Plasmodium falciparum (HB3) proliferation (AID 743324).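 Further: 100% = DMSO vehicle wells and 0% = artemisinin-treated control wells.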 The following applies: Plasmodium falciparum HB3 blood-stage proliferation; at 28.7 µM (top of the series) unless noted. The method in brief:
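SYBR Green fluorescence (485 ex/535 em) of lysed cultures, incubated overnight at room temperature in the dark, quantifies parasite DNA. Infected erythrocytes at 0.3% parasitemia and 2.5% hematocrit were exposed 72 h; values normalized to DMSO and 0.29 uM artemisinin controls.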

“And” between values parts separate entries of the source, which are not always exact repeats. Identical values can stand only once. Results filed as inconclusive are left out. The source made the active and inactive calls. Unless noted, the call rests on the fitted dose curve; in most records, active means well fitted curve in the direction sought with a large enough effect; inconclusive means small, poorly fitted or top-dose-only effect, or another doubt; inactive means no such curve, though single readings can be large; an effect the other way counts as inactive or inconclusive.

As for `Nc1nc(/C(=C/CC(=O)O)C(=O)N[C@@H]2C(=O)N3C(C(=O)O)=CCS[C@H]23)cs1`, the max response in assay [1] was -2.9% (inactive). Also, the Potency entry in assay [2] was “inactive”.
The corresponding values for `NC(=O)c1ccc[n+]([C@@H]2O[C@H](COP(=O)([O-])OP(=O)(O)OC[C@H]3O[C@@H](n4cnc5c(N)ncnc54)[C@H](O)[C@@H]3O)[C@@H](O)[C@H]2O)c1` are 2.6% (inactive) and “inactive”.
`CC[C@H]1OC(=O)[C@H](C)[C@@H](O[C@H]2C[C@@](C)(OC)[C@@H](O)[C@H](C)O2)C(C)[C@@H](O[C@@H]2O[C@H](C)C[C@H](N(C)C)[C@@H]2O)[C@](C)(OC)C[C@@H](C)C(=O)[C@H](C)[C@@H](O)[C@]1(C)O` (stereo not given in full): the parasite growth, % of DMSO control in assay [3] is 19.7%. The parasite growth remaining, % of DMSO control (lower = more inhibition) in assay [4] amounted to 35.4%. The compound further registered a parasite growth, % of control (lower = inhibition) in assay [5] of 38.9%. This compound also gave a growth, % of control in assay [6] of 37.4%. The Potency entry in assay [2] and in assay [7] was “inactive” in each case.
Turning to `CCN(CC)CCOC[C@H]1O[C@@H](O)[C@H](OCCN(CC)CC)[C@@H](O)[C@@H]1O`, in [1], the max response is 6.01% (inactive). The Potency entry in assay [2] was “inactive”.
The corresponding values for `FC(F)(F)C(F)(F)C(F)(F)C(F)(F)C(F)(F)C(F)(F)F` are 13.2% (inactive) and “inactive”.
As to `CC1CS(=O)(=O)CCN1/N=C/c1ccc([N+](=O)[O-])o1` (stereo not given), in assay [1], the Potency is 14.1 µM (active). Besides, in assay [2], the Potency result was “inactive”.
Turning to `CNC(C)CCC=C(C)C` (stereo not given), the Potency entry in [7] is “inactive”.
Turning to `[O-][N+](=Nc1ccccc1)c1ccccc1`, the call in assay [8] and in [11] was inactive. Further, the values for the max response in assay [9], in assay [1] and in [10] were -2.2% (inactive), 18.6% (inactive) and -0.626% (inactive), respectively. Further, the Potency result in assay [2] is “inactive”.
For the compound `CN(C)CCOc1ccc(/C(=C(/CCCl)c2ccccc2)c2ccccc2)cc1`, the max response in [1] is 7.93% (inactive). Moreover, the Potency result in assay [2] was “inactive”.
Take `C[C@@H]1O[C@@H](OC[C@H]2O[C@@H](Oc3c(-c4ccc(OCCO)c(OCCO)c4)oc4cc(OCCO)cc(O)c4c3=O)[C@H](O)[C@@H](O)[C@@H]2O)[C@H](O)[C@H](O)[C@H]1O`: in [1], the max response was 6.8% (inactive). In addition, the Potency entry in assay [2] was “inactive”.
Regarding `CC1(C)[C@@H]2CC[C@@]1(C)[C@H](OC(=O)CSC#N)C2`, in assay [1], the max response is -3.31% (inactive). Besides, the Potency result in assay [2] is “inactive”.
Regarding `CCOC(C)OCC`, the call in [8] and in assay [11] was inactive. Also, the values for the max response in assay [9] and in assay [1] were -4.14% (inactive) and 16.8% (inactive), respectively. The Potency result in assay [2] was “inactive”.
As for `NC(N)=NCC1COc2ccccc2O1` (stereo not given), in [1], the max response is -11.6% (inactive). Besides, the Potency result in assay [2] was “inactive”.
In the case of `CN1c2c(nc(N)[nH]c2=O)NCC1CNc1ccc(C(=O)NC(CCC(=O)O)C(=O)O)cc1` (stereo not given), in assay [1], the max response was 15.5% (inactive). The Potency result in [2] was “inactive”.
Consider `C#C[C@]1(O)CC[C@@H]2[C@H]3CCC4=CC(=O)CC[C@H]4[C@H]3C(=C)C[C@@]21CC`, for which the remaining parasite growth % (stronger effect = lower value) in assay [12] turned out to be 38.1%. This compound gave an activity, percent of control in assay [13] of 51.3%. Further, the remaining proliferation (% of control), lower = more inhibition in [14] came out at 25.2%. The parasite growth, % of DMSO control in assay [3] turned out to be 22.9%. The parasite growth remaining, % of DMSO control (lower = more inhibition) in assay [4] was determined as 82.2%. The compound also yielded a parasite growth, % of control (lower = inhibition) in [5] of 66.9%. For the same compound, the growth, % of control in assay [6] is 44.4%. The Potency result in assay [2] and in assay [7] was “inactive” throughout.
For the compound `CC(C)(C)NC[C@H](O)COc1ccccc1C1CCCC1`, the Potency entry in [7] was “inactive”.
Take `CC1(C)S[C@@H]2[C@H](NC(=O)C3(N)CCCCC3)C(=O)N2[C@H]1C(=O)O`: the max response in assay [1] is 7.96% (inactive). Besides, the Potency result in assay [2] is “inactive”.
For `O=P(O)(O)OP(=O)(O)O`, the max response in assay [1] is 2.77% (inactive). For the same compound, in assay [7], the Potency result was “inactive”.
For `CCCOC(=O)c1ccccc1O` the same measures were -13% (inactive) and “inactive”.
For `CNC(=O)[C@H](Cc1c[nH]c2ccccc12)NC(=O)[C@@H](CC(=O)NO)CC(C)C` the same measures were -3.58% (inactive) and “inactive”.
For `CCOC(=O)[C@@H](N)CS` the same measures were 0.746% (inactive) and “inactive”.
Take `NC(=O)Oc1ccc(Cc2ccccc2)cc1`: the max response in [1] is -7.34% (inactive).
On to `Cc1ncc[nH]1`, for which the outcome in assay [8] and in [11] was inactive. The results for the max response in assay [9] and in assay [1] were 2.15% (inactive) and 20% (inactive), respectively. Further, the Potency entry in [7] was “inactive”.
For `CC(C)(C)c1ccc2c(S(=O)(=O)O)c(C(C)(C)C)ccc2c1`, the max response in assay [1] was 10.3% (inactive) and 35.8% (inactive). In addition, the Potency entry in assay [7] is “inactive”.
With `CC(C)=CCC/C(C)=C/CC/C(C)=C/CC/C=C(\C)CC/C=C(\C)CCC=C(C)C`, in assay [1], the max response is -7.41% (inactive) and 5.06% (inactive). Further, the Potency result in assay [7] was “inactive”.
For the compound `CO[C@@]1(NC(=O)C2SC(=C(C(N)=O)C(=O)O)S2)C(=O)N2C(C(=O)O)=C(CSc3nnnn3C)CS[C@@H]21` (stereo not given in full), in [1], the max response was 10.6% (inactive). Moreover, in assay [7], the Potency result was “inactive”.
